VLA-4 inh: inhibition in human VLA-4 binding assay, primary screen, VLA-4 allosteric modulator project, MLPCN library, flow cytometry, VLA-4 expressing cells; AID 2557, 2010; inhibition, % (about 7 µM as worked out from the volumes in the protocol); ligand binding flow cytometry; 330,000 tested, 0.2% active; Integrin alpha-4 (Homo sapiens), P13612; in the data active = inhibition above about 50%
A3A deaminase: APOBEC3A ssDNA deaminase inhibitors, primary screen, selectivity assay for APOBEC3G inhibitor project, biochemical, FAM/TAMRA oligo cleavage fluorescence. DNA dC->dU-editing enzyme APOBEC-3A (Homo sapiens), P31941. recombinant A3A, FAM/TAMRA ssDNA deamination fluorescence. inhibition, % at 20 µM. 330,000 tested, 0.41% active. AID 493011, 2011;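 active = at least 40% inhibition at 20 µM here, with at most 30% in a related deaminase screen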
A3G deaminase: APOBEC3G DNA deaminase inhibitors, primary screen, biochemical, fluorescence, single-stranded DNA substrate, uHTS; DNA dC->dU-editing enzyme APOBEC-3G (Homo sapiens), Q9HC16; recombinant A3G, ssDNA deamination FAM/TAMRA fluorescence; inhibition, % at 20 µM; 330,000 tested, 0.28% active;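 active = inhibition of at least 40% at 20 µM, with no more than 30% in the related APOBEC3A deaminase screen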
GRK2 inh: compounds blocking aptamer binding on GRK2 – biochemical, human GRK2, bead flow cytometry, HTS, primary screen. AID 488847, 2010. 330,000 tested, 0.59% active. FAM-aptamer displacement from GRK2. inhibition of aptamer binding, % at 10 µM;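 active = inhibition of aptamer binding above 40%, roughly 3 SD of noise, on plates passing a quality check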;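 also: median bead fluorescence of bound FAM aptamer so fluorescent compounds give negative values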
Target sequence (P25098 whole entry, looked up): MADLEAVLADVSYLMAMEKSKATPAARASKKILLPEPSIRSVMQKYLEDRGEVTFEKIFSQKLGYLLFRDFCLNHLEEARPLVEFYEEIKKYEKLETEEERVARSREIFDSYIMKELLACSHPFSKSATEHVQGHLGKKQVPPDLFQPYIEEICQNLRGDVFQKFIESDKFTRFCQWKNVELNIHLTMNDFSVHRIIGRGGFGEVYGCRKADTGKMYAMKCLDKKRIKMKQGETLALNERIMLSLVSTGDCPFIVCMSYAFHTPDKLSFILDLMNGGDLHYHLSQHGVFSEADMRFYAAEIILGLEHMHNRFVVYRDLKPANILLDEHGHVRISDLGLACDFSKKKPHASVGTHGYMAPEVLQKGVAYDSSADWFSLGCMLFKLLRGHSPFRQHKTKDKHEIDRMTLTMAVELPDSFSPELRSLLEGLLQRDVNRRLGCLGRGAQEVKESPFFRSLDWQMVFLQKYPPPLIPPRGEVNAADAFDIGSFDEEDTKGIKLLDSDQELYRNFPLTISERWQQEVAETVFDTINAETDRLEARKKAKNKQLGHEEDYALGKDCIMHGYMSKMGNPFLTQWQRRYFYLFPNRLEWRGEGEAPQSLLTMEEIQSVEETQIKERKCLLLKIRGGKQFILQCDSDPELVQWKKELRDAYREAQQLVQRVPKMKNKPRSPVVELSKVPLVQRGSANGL
A3G conf: APOBEC3G deaminase inhibitor retest, confirmation, biochemical, fluorescence, single-stranded DNA substrate, single concentration; shares compounds with A3G deaminase; recombinant A3G ssDNA deaminase, UDG/FAM-TAMRA fluorescence; inhibition, % at 20 µM; 890 tested, 72% active; AID 493152, 2011;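 active = inhibition reaching a set limit in any replicate at 20 µM, the limit being 80% of the first screen's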
UDG ctr A3G: E. coli UDG inhibitors, confirmation, counter-screen for APOBEC3G inhibitor project, biochemical, single concentration, fluorescence, FAM/TAMRA oligo. shares compounds with A3G deaminase. UDG counterscreen. inhibition, % at 20 µM. 710 tested, under 10 active. AID 504715, 2011;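 active = compounds giving 40% or more inhibition at 20 µM in any one of the three replicates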;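 also: inhibitors lower the FAM signal released by uracil excision and alkaline cleavage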
Of the large screens only hits and unclear results are named; the others gave an inactive call (follow-up assays come after a bar, where shown). Only some compounds are listed: those with a hit (about 1.4% of all), similar ones and a draw of the others.

CCN(CC)CCNC(=O)CCCCn1c(=S)[nH]c2c([nH]c3ccc(OC)cc32)c1=O	A3G deaminase 69 | A3G conf 84 | UDG ctr A3G inactive
COc1ccc(OC)c(CCNC(=O)Cn2sc3nc(C)cc(C)c3c2=O)c1	A3G deaminase 63 | A3G conf 78
CC(CCc1ccc(O)cc1)NCCc1ccc(O)c(O)c1 (stereo not drawn)	none
Cc1cc(C)cc(NC(=O)CN2CCN(CCN=CC3=C(O)CC(C)(C)CC3=O)CC2)c1	none
Cc1ccsc1/C=N/n1c(-c2ccncc2)n[nH]c1=S	A3G deaminase 52 | A3G conf 75 | UDG ctr A3G inactive
COc1ccc(NC(=O)CSCC(=O)Nc2ccc(S(=O)(=O)N3CCOCC3)cc2)cc1	none
S=c1[nH]c(-c2ccccc2)cn1/N=C/c1cccnc1	A3G deaminase 50 | A3G conf 73 | UDG ctr A3G inactive
Nn1c(C2COc3ccccc3O2)n[nH]c1=S (stereo not drawn)	A3G deaminase 60 | A3G conf 83 | UDG ctr A3G inactive
Cc1ccc(-n2c(N)c(C(=O)N3CCN(C)CC3)sc2=S)cc1	A3G deaminase 46 | A3G conf 74 | UDG ctr A3G inactive
CCOC(=O)C1=C(C)N(c2ccc(OC)cc2)C(=O)/C1=C\c1ccc(O)c(OCC)c1	A3G deaminase 67 | A3G conf inactive
Cc1ccc(-n2sc3ccccc3c2=O)cc1	A3G deaminase 77 | A3G conf 71 | UDG ctr A3G inactive
CN(CC(=O)Nc1n[nH]c(=S)s1)S(=O)(=O)c1cccc2cccnc12	A3G deaminase 75 | A3G conf 95 | UDG ctr A3G inactive
CCCc1ccc(C2=Nn3c(nnc3C(C)C)SC2)cc1	A3G deaminase 50 | A3G conf inactive | UDG ctr A3G inactive
COc1ccc(CC(=O)NNC(=S)Nc2ccc(Br)cc2)cc1	none
COC(=O)C1=C(COc2ccccc2)NC(=O)NC1c1ccc(Cl)cc1 (stereo not drawn)	A3G deaminase 48 | A3G conf inactive | UDG ctr A3G inactive
CCCCNC(=O)c1onc(CS(=O)(=O)c2ccccn2)c1C(=O)NCCCC	none
Cc1ccc(C(=O)N2CCC(C(=O)NC3CCCC3)CC2)cc1	A3G deaminase 69 | A3G conf inactive | UDG ctr A3G inactive
CCOc1ccccc1NC(=S)NCC1CCCO1 (stereo not drawn)	none
Clc1ccc(CN=C2Nc3ccccc3CS2)cc1	none
O=C(Cc1csc(-c2ccccc2)n1)NCC(=O)Nc1ccc(F)c(F)c1F	none
Nc1cc(Cl)ccc1C(=O)OCC(=O)NC1CCCCC1	none
COc1ccc(NC(=O)c2ccc(S(=O)(=O)N3CCCCC3)cc2)cc1OC	none
CC(C)(C)OC(=O)NCCCC[C@@H](C(=O)NCCCCCCCCCCC(=O)N1CCN(C(=O)OC(C)(C)C)CC1)n1cc(CCO)nn1	none
CCN1CCN(CCNC(=O)C2CCCN(Cc3nc(-c4cccc(Cl)c4)oc3C)C2)CC1 (stereo not drawn)	none
CCOc1ccccc1NC(=O)CSCC(=O)Nc1ccccc1	none
CC(C)(C)S(=O)(=O)Cc1nc(-c2ccc(Cl)c(Cl)c2)cs1	A3G deaminase 67 | A3G conf inactive
CC[C@@H]1C=C(C(=O)O)[C@H](c2ccc(Br)cc2)N1S(=O)(=O)c1ccc(C)cc1	none
CS(=O)(=O)c1ccc(N)c(SSc2cc(S(C)(=O)=O)ccc2N)c1	A3G deaminase 87 | A3G conf 95
Cc1ccc(NC(=O)CSc2nc3[nH]ncc3c(=O)[nH]2)cc1	A3G deaminase 52 | A3G conf inactive
CCOC(=O)c1c(NC(=O)c2ccccc2Cl)sc2c1CCc1ccccc1-2	A3G deaminase 57 | A3G conf 75 | UDG ctr A3G inactive
O=C(Nc1n[nH]c(=S)s1)c1ccco1	A3G deaminase 83 | A3G conf 88 | UDG ctr A3G inactive
C=CCn1c(-c2cc(OC)cc(OC)c2)n[nH]c1=S	A3G deaminase 43 | A3G conf 82 | UDG ctr A3G inactive
O=S(=O)(/N=S1/CC=CCN1S(=O)(=O)c1ccccc1)c1ccccc1 (stereo not drawn)	A3G deaminase 62 | A3G conf 75 | UDG ctr A3G inactive
COCCCNC(=O)c1c(N)n(-c2ccccc2)c2nc3ccccc3nc12	none
Cc1cc(-c2n[nH]c(=S)n2/N=C/c2sccc2C)n[nH]1	A3G deaminase 57 | A3G conf 86 | UDG ctr A3G inactive
Cc1ccsc1/C=N/n1c(-c2ccccn2)n[nH]c1=S	A3G deaminase 60 | A3G conf 63 | UDG ctr A3G inactive
O=C(Oc1ccc(Oc2ccccc2)cc1)N1CCC(O)CC1	none
CN(C(=O)c1ccccc1C(=O)OCC(=O)Nc1ccccc1)c1ccccc1	none
CN(C)c1ccc(C(=O)N2CCN(C(=O)C3CCCO3)CC2)cc1 (stereo not drawn)	none
Oc1c(Br)cc(Br)cc1C=NCc1ccccc1	none
COC(=O)N1CCc2c(sc(NC(=O)C3COc4ccccc4O3)c2C(N)=O)C1 (stereo not drawn)	A3G deaminase 50 | A3G conf 21 | UDG ctr A3G inactive
Cc1ccc(CNC(=O)/C=C/c2ccc(S(=O)(=O)NCc3ccco3)cc2)cc1	none
Cc1cc(=S)[nH]c2c(C)cccc12	A3G deaminase 79 | A3G conf inactive | UDG ctr A3G inactive
O=C1[C@H](Oc2ccccc2)[C@@H](c2ccccc2)N1c1ccncc1	none (no result: VLA-4 inh)
Cc1nnsc1C(=O)NNc1ccc(C(C)(C)C)cc1	A3G deaminase 53 | A3G conf inactive | UDG ctr A3G inactive
CC(C)(C)c1cc(C(=S)N2CCN(CCO)CC2)cc(C(C)(C)C)c1O	A3G deaminase 61 | A3G conf 56 | UDG ctr A3G inactive
Cc1ccc(-c2cn3c(=S)[nH]nc3s2)cc1	A3G deaminase 80 | A3G conf 66 | UDG ctr A3G inactive
COc1ccccc1NC(=O)c1ccccc1NC(=O)c1cc(Cl)ccc1NC(=O)c1ccco1	none
Cc1ccccc1C(=O)Nc1nncs1	none
O=C(Nc1cc(S(=O)(=O)N2CCOCC2)ccc1N1CCCC1)c1ccc2c(c1)S(=O)(=O)c1ccccc1C2=O	A3G deaminase 64 | A3G conf 74
CCOc1ccc(N)c(SSc2cc(OCC)ccc2N)c1	A3G deaminase 72 | A3G conf 96 | UDG ctr A3G inactive
O=C(O)c1ccccc1/C=N/NC(=S)NC1CCCCC1	none
C=CCn1c(-c2sc3nc(C)cc(C)c3c2N)n[nH]c1=S	A3G deaminase 49 | A3G conf 77 | UDG ctr A3G inactive
COc1cccc(C(=O)NCCS(=O)(=O)N2CCN(C(=O)c3ccco3)CC2)c1	none

Compound activity as filed in PubChem BioAssay.
